Unmarked numbers belong to inactive results. Records with an inconclusive call do not appear. Entries that show only a call come without a potency. Activity calls are given as the source filed them. Unless noted, calls come from the whole dose curve; as a rule, active = well fitted curve in the direction sought with a large enough effect; inconclusive = small, poorly fitted or top-dose-only effect, or another doubt; inactive = no such curve, though single readings can be large; an effect the other way counts as inactive or inconclusive. Where a SMILES comes first, the peptide text is derived from it.
What was measured:
[1] = AP1 Signaling Pathway (AID 357; active = well fitted curve in either direction with a large enough effect, not every such curve was filed as active); details: ME-180 AP-1-bla reporter, EGF-induced, beta-lactamase ratio, 5 h
Summary of the method: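 AP-1-bla ME-180 cells with beta-lactamase reporter under AP-1 response element, stimulated with EC50 EGF; compounds titrated, 5 hours at 37 degrees Celsius. CCF4 read at 460/530 nm ratio; positive and negative modulators judged by AC50.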

[2] = Stat Signaling Pathway (AID 446; active = well fitted curve in either direction with a large enough effect, not every such curve was filed as active;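 note: ME-180 cervical cancer cells given 40 pM IL-6 alongside compound; SIE-controlled beta-lactamase reporter measured as 460/530 nm FRET emission ratio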); details: ME-180 SIE beta-lactamase reporter, IL-6 stimulated, 5 h
Summary of the method: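 Reporter line: ME-180 cervical carcinoma, SIE-beta-lactamase. Treatment: compound with 40 pM IL-6, 5 hrs, 37 C, in low-serum OPTI-MEM with 10 mM HEPES pH 7.3. Detection: 460/530 nm fluorescence.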

[3] = target: Mitogen-activated protein kinase 10 (Mus musculus) (UniProt Q61831); experiment: JNK3 AlphaScreen Assay (AID 530; active = well fitted curve in either direction with a large enough effect, not every such curve was filed as active;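 note: kinase came from lysate of stimulated human HepG2 cells; signal reports phosphorylation of biotinylated GST-cJun 1-79 at Ser73 with 10 µM ATP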)
Summary of the method: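 Inhibitors reduce antibody binding to phosphorylated biotin-cJun, lowering AlphaScreen luminescence. Lysates from HepG2 cells pre-activated by IL-1beta plus TNF-alpha supplied JNK3; compounds were titrated.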

[4] = target: Guanine nucleotide-binding protein G(i) subunit alpha-1 (Homo sapiens) (UniProt P63096); experiment: qHTS Assay for Inhibitors of RGS12 GoLoco Motif Activity (Green Fluorophore) (AID 879);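 note: negative values mean loss of peptide binding seen as reduced polarization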
Guanine nucleotide-binding protein G(i) subunit alpha-1 (Homo sapiens), sequence (P63096 whole entry, looked up): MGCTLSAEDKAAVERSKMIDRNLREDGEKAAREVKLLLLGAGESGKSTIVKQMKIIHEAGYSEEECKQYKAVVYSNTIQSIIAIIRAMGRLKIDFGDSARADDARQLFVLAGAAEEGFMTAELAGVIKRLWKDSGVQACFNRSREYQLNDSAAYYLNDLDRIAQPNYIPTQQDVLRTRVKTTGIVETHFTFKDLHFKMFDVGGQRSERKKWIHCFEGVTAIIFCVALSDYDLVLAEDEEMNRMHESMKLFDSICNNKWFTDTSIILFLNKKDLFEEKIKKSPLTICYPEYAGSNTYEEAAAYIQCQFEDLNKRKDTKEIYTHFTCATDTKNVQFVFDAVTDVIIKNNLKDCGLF
Summary of the method: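 Fluorescence polarization assay: 50 nM Gαi1 with 10 nM FITC-labeled RGS12 GoLoco peptide in 10 mM Tris pH 7.5, 150 mM NaCl, 0.1 mM GDP, 0.05% NP40, 10 min at room temperature with compound.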

[5] = qHTS Assay for Identification of Small Molecule Agonists for Thrombopoietin (TPO) Signaling Pathway (AID 917)
Summary of the method: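 Activators of TPO signaling were sought in murine Ba/F3 cells transfected with the human receptor, using a luciferase gene driven by the Glycoprotein IIb promoter; 24-hr compound exposure at 37 C alongside 26 pM TPO, in IL-3-free medium.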

[6] = target: Pyruvate kinase (Leishmania mexicana) (UniProt Q27686); experiment: qHTS Validation Assay for Inhibitors of Leishmania Mexicana Pyruvate Kinase (AID 945)
Pyruvate kinase (Leishmania mexicana), sequence (Q27686 2-499 E452W): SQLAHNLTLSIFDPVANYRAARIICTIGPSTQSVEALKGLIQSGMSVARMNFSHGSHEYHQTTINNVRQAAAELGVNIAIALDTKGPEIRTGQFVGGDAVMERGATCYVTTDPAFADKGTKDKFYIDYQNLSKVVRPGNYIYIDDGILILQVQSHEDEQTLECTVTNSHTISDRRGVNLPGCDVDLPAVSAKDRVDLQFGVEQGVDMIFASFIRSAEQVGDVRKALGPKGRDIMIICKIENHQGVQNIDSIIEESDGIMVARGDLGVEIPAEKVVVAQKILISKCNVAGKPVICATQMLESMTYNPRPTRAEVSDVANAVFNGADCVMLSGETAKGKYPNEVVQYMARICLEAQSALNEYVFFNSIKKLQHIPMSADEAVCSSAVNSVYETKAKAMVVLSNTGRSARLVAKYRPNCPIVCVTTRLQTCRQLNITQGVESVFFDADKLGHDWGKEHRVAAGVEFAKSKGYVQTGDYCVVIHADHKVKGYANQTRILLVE
Summary of the method: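 An endpoint luciferase assay: 0.2 nM LmPYK E451W turns over 0.5 mM PEP with 0.1 mM ADP for 1 h at room temperature, pH 7.2, before PKLight addition. Values are normalized to DMSO-only wells.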

[7] = target: Alpha-galactosidase A (Homo sapiens) (UniProt P06280); experiment: Counterscreen for Glucocerebrosidase Inhibitors: qHTS Assay for Human alpha-Galactosidase at pH 4.5 (AID 992)
Alpha-galactosidase A (Homo sapiens), sequence (P06280 whole entry, looked up): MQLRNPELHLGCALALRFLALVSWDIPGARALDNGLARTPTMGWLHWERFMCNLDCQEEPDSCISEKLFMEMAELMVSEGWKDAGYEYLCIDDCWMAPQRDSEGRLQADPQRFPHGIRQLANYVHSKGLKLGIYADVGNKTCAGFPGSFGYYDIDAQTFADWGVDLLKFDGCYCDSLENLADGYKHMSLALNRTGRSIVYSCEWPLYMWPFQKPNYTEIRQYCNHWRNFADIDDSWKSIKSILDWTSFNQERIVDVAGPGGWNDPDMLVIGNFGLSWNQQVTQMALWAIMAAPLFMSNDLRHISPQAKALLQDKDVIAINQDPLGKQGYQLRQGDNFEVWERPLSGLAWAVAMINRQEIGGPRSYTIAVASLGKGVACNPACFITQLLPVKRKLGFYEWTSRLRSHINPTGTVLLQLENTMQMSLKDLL
Summary of the method: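 Quantitative HTS: compounds tested from 0.7 nM up to 77 uM against 2 nM enzyme with 80 uM 4-MU alpha-D-galactopyranoside. The 20 min room-temperature reaction is stopped with 1M NaOH/1M glycine, pH 10.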

[8] = target: alpha-glucosidase (Oryza sativa, rice) (UniProt Q653V4); experiment: Counterscreen for Glucocerebrosidase Inhibitors: qHTS Assay for Rice alpha-Glucosidase at pH 5.0 (AID 997)
Summary of the method: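 Rice alpha-glucosidase (4 nM final) with 400 uM 4-methylumbelliferyl-alpha-D-glucopyranoside in citrate buffer pH 5.0, 20 min at room temperature, stopped at pH 10; fluorescence 365/440 nm, compounds 0.7 nM–77 uM, AC50 from Hill fits.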

[9] = target: DNA dC->dU-editing enzyme APOBEC-3G (Homo sapiens) (UniProt Q9HC16); experiment: qHTS for inhibitors of Vif-A3G interactions: Validation (AID 588379)
DNA dC->dU-editing enzyme APOBEC-3G (Homo sapiens), sequence (Q9HC16 whole entry, looked up): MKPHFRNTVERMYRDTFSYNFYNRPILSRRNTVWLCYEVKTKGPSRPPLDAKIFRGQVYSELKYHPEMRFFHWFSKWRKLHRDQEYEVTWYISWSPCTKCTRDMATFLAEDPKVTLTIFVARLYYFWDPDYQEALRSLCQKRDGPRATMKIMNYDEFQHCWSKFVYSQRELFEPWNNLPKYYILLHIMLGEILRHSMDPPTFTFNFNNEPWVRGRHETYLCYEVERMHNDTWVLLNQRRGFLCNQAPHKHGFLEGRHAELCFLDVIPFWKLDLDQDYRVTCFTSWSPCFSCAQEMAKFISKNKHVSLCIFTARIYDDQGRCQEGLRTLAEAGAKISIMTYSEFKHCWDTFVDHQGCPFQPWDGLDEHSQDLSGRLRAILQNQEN
Summary of the method: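 HeLa cells stably expressing Vif and A3G-eYFP, 700 cells/well, incubated overnight at 37 deg C, then exposed to compound overnight at 37 deg C. Inhibition of Vif-mediated degradation read as increased yellow fluorescence (Ex 488/Em 500-530) by laser-scanning cytometry.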

[10] = tested on: Zika virus NS2B-NS3 protease; experiment: Primary screen GU AMC qHTS for Zika virus inhibitors (AID 1347154); note: nearly all actives have a fitted effect of over 70% in size
Summary of the method: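 Unlinked Zika NS2B hydrophilic domain/NS3 protease domain noncovalent complex (25 nM final) in 10 mM Tris-HCl pH 8.0, 0.01% Tween 20, with AMC peptide substrate. Fluorescence (ex 340, em 450 nm) change over 15 min, room temperature; percent inhibition fitted to 4-parameter Hill equation.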

[11] = Counterscreen qHTS for small molecule stabilizers of the endoplasmic reticulum resident proteome: GLuc-NoTag assay (AID 1508627);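 note: SH-SY5Y cells given compound then 100 nM thapsigargin to empty ER calcium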
Summary of the method: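 SH-SY5Y cells stably expressing constitutively secreted GLuc (no SERCaMP tag) were pre-incubated 5 h, treated with compound for 19 h, then 100 nM thapsigargin for 4 h at 37C; medium GLuc read by coelenterazine luminescence.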

[12] = Confirmatory qHTS for small molecule stabilizers of the endoplasmic reticulum resident proteome: Secreted ER Calcium Modulated Protein (SERCaMP) assay (AID 1508628); note: nearly all actives have a fitted effect of over 40% in size; note: potency is the fitted concentration of half-maximal effect
Summary of the method: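 SH-SY5Y cells stably expressing GLuc-SERCaMP, treated 16 h with compound (primary 1.53, 7.67, 38.3 uM; confirmation 11 concentrations, up to 76.6 uM), then 100 nM thapsigargin for 4 h. Secreted Gaussia luciferase in medium read by coelenterazine luminescence.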

[13] = NCATS anti-infectives library activity on HEK293 viability as a counter-qHTS vs the C. elegans viability qHTS (AID 1745854);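 note: HEK293 cells exposed to compounds for 24 hr before the viability read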
Summary of the method: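 Compounds were acoustically plated (several concentrations, 1:5, final up to 41.7 uM), then 1500 HEK293 cells added per well and incubated 24 hr at 37C, 5% CO2. CellTiter-Glo was added and luminescence read after 10 min.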

[14] = target: Cytochrome P450 3A4 (Homo sapiens) (UniProt P08684); experiment: qHTS Assay for Inhibitors and Substrates of Cytochrome P450 3A4 (AID 884); note: nearly all actives have a fitted effect of over 50% in size; note: potency is the fitted concentration of half-maximal effect
Cytochrome P450 3A4 (Homo sapiens), sequence (P08684 whole entry, looked up): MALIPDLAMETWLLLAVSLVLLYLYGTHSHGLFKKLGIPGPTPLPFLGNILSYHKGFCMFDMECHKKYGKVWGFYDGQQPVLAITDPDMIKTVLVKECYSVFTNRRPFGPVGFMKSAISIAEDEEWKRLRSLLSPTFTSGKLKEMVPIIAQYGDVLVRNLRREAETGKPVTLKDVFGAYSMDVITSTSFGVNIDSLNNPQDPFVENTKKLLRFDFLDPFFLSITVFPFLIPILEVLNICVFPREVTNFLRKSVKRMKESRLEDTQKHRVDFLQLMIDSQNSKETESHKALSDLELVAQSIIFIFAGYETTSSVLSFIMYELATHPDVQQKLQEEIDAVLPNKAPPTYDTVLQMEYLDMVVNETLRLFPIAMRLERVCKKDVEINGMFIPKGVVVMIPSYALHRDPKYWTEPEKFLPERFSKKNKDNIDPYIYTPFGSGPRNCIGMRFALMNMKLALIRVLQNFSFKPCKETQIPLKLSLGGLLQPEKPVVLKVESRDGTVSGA
Summary of the method: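 20 nM human CYP3A4 with 25 uM Luciferin-PPXE (at KM) in 200 mM KPO4, preincubated 10 min with compound; NADPH regeneration started a 60 min RT reaction. Luciferin detected by luminescence, normalized to 57 uM ketoconazole as full inhibition.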

[15] = Primary qHTS for small molecule stabilizers of the endoplasmic reticulum resident proteome: Secreted ER Calcium Modulated Protein (SERCaMP) assay (AID 1508630)
Summary of the method: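 GLuc-SERCaMP-expressing SH-SY5Y cells, pretreated 16 h with compound, are challenged with thapsigargin to empty ER calcium stores; after 4 h, coelenterazine is added directly to the medium and luminescence is imaged.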

[16] = Cell Viability qHTS for small molecule stabilizers of the endoplasmic reticulum resident proteome (AID 1508629); details: cell viability counter-screen, 100 nM thapsigargin for final 4 h;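 note: human SH-SY5Y neuroblastoma cells carrying the GLuc-SERCaMP reporter; compound exposure about 46 h in total before the viability read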
[17] = target: Cytochrome P450 3A4 (Homo sapiens) (UniProt P08684); experiment: qHTS Assay for Activators of Cytochrome P450 3A4 (AID 885); note: nearly all actives have a fitted effect of over 65% in size
Summary of the method: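 Signal was normalized against complete inhibition by 57 uM ketoconazole. The reaction used 20nM CYP3A4 with 25uM Luciferin-PPXE, 10-min compound preincubation and a 60-min NADPH-supported step at RT.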

COc1ccc(CCN(C)CCC[C@@](C#N)(c2ccc(OC)c(OC)c2)C(C)C)cc1OC
activity change, negative = inhibition ([1]; at 17.2 µM (top of the series)): 2.2%
activity change, negative = inhibition ([1]; at 38 µM (top of the series)): 10.5%
activity, negative = inhibition ([2]; at 17.2 µM (top of the series)): -16.1%
activity, negative = inhibition ([2]; at 38 µM (top of the series)): -6.6%
Potency [3]: inactive
outcome [4]: inactive
Potency [5]: inactive
Potency [6]: inactive
outcome [7]: inactive
outcome [8]: inactive
Potency [9]: inactive
Potency [10]: inactive
Potency [11]: inactive
Potency [12]: 12.6 µM (active)
outcome [13]: inactive

CCCCCCCCCCCCCCCC(=O)OC(CO)CO
Potency [14]: inactive
Potency [10]: inactive
Potency [11]: inactive
Potency [12]: inactive

CNCC(=O)NCC(=O)N[C@@H](Cc1ccccc1)C(=O)N[C@@H](CC(C)C)C(=O)O (HELM PEPTIDE1{[Sar].G.F.L}$$$$V2.0)
activity change, negative = inhibition [10]: 7.91% [at 6.83 µM]
activity change, negative = inhibition [15]: -6.57% [at 3.88 µM]

CC(C)ON(CC(=O)NO)S(=O)(=O)c1ccc(-c2ccccc2)cc1
Potency [10]: inactive
Potency [15]: inactive

N=C(N)SCCN=C(N)N
Potency [10]: inactive
Potency [11]: inactive
max response [16]: -2.13%

CCN(CC)CCCCN1c2ccccc2Oc2ccc(Cl)cc21
Potency [10]: inactive
Potency [12]: inactive

CCOC(=O)NC[C@H](Cc1ccc(OCCc2nc(-c3ccccc3)oc2C)cc1)N/C(C)=C\C(=O)c1ccc(C(F)(F)F)cc1
Potency [14]: 0.794 µM (active)
Potency [17]: inactive
Potency [10]: inactive
Potency [11]: inactive
Potency [12]: 31.6 µM (active)

CCCCC/C=C\C/C=C\C/C=C\C/C=C\CCCC(=O)O[C@@H](CO)COCCCCCCCCCCCCCCCC
activity change, negative = inhibition [10]: 9.81% [at 6.83 µM]
activity change, negative = inhibition [15]: -14% [at 3.88 µM]

O=P(O)(O)C(O)c1ccc2ccccc2c1 (centres undefined)
Potency [10]: inactive
Potency [15]: inactive

CCCCCCCC/C=C\C/C=C\C/C=C\CCCC(=O)NCCO
activity change, negative = inhibition [10]: 9.89% [at 6.83 µM]
activity change, negative = inhibition [15]: -21.6% [at 3.88 µM]

CCC(N)(C(=O)O)c1ccc(C(=O)O)cc1 (centres undefined)
Potency [10]: inactive
Potency [15]: inactive

COC(C)(C)CCCC(C)C/C=C/C(C)=C/C(=O)O (centres undefined)
Potency [10]: inactive
Potency [15]: inactive

CCCCC(C)(C)[C@H](O)/C=C/[C@H]1[C@H](O)CC(=O)[C@@H]1C/C=C\CCCC(=O)O
activity change, negative = inhibition [10]: 5.54% [at 6.83 µM]
activity change, negative = inhibition [15]: 8.87% [at 3.88 µM]

COC(=O)[C@H](Cc1ccc(C#Cc2ccccc2)cc1)NC(=O)C[C@H]1CCCN(C(=N)N)C1
Potency [10]: inactive
Potency [15]: inactive

COCCCCCCCCCCCC(=O)O
activity change, negative = inhibition [10]: 13.2% [at 6.83 µM]
activity change, negative = inhibition [15]: -27.3% [at 3.88 µM]

Source: PubChem BioAssay (NCATS)
